What all share (assay type): functional
Assay [1] has as its system Plasmodium falciparum. The experiment in a line: GSK_TCMDC: Inhibition of Plasmodium falciparum 3D7 in whole red blood cells, using parasite LDH activity as an index of growth. Test compounds present at 2uM.
The subject of assay [2] is Plasmodium falciparum. The experiment in a line: GSK_TCMDC: Inhibition of Plasmodium falciparum Dd2 in whole red blood cells, using parasite LDH activity as an index of growth. Test compounds present at 2uM.
In a further assay the test system is HepG2. As to the kind of experiment: GSK_TCMDC: Percent inhibition of human HepG2 cell line. Test compounds present at 10uM.

In the case of `CCn1c(-c2nonc2N)nc2cnc(Oc3cccc(NC(=O)c4ccc(OCCCN5CCCCC5)cc4)c3)cc21`, the Inhibition (usually the drop in the measured response relative to a control, in per cent) amounted to 90% in the assay on Plasmodium falciparum [1], 12% in the assay with Plasmodium falciparum [2] and 38% in the assay with HepG2.
The corresponding values for `CN1CCC(NCc2ccc(-c3cccc(-c4nc5ccccc5[nH]4)c3)cc2)CC1.O=C(O)C(F)(F)F` are 100%, 96% and 50%.
`Cc1ccc2[nH]cc(/C=C/C(=O)NC3CCC(CCN4CCc5ccc(C#N)cc5CC4)CC3)c2c1.Cl` (stereo not drawn): the Inhibition was found to be 93% in the assay on Plasmodium falciparum [1], 49% in the assay on Plasmodium falciparum [2] and 11% in the assay on HepG2.
As to `Cl.N#Cc1ccc2c(c1)CCN(CCC1CCC(NC(=O)/C=C/c3nc4ccccc4s3)CC1)CC2` (stereo not drawn), the values for the Inhibition in the assay with Plasmodium falciparum [1], in the assay with Plasmodium falciparum [2] and with HepG2 were 90%, 0% and 6%, respectively.
The corresponding values for `N[C@@H](Cc1cc(I)c(Oc2ccc(O)c(Cl)c2)c(I)c1)C(=O)O` are 96%, 0% and 0%.
The corresponding values for `NC(=O)c1ccsc1NC(=O)CNC(c1ccccc1)c1ccccc1` are 88%, 37% and 8%.
For `COc1ccc2nc(C)cc(N/N=C/c3ccc([N+](=O)[O-])cc3)c2c1`, in that order: 100%, 70% and 0%.
Consider `CCCCCCCCNCc1c(O)ccc2ccccc12.Cl`, for which the results for the Inhibition with Plasmodium falciparum [1], with Plasmodium falciparum [2] and in the assay on HepG2 were 99%, 94% and 0%, respectively.
For `CC(CN)OCn1cnc2c(N)ncnc21.Cl` (stereo not drawn), in that order: 95%, 3% and 17%.
For `Cc1noc(C)c1-c1ccc2c(Nc3ccc(C#N)cc3)c(C(N)=O)cnc2c1`, in that order: 97%, 73% and 6%.
The corresponding values for `C[C@@H](C(N)=O)N1CCCCC1c1ccc(OCc2cccc(F)c2)cc1` (stereo partly drawn) are 84%, 96% and 79%.
As to `Cc1cc([N+](=O)[O-])ccc1N1CCN(CCCCNC(=O)c2ccc(NC(=O)c3ccc(Cl)cc3)cc2)CC1`, the results for the Inhibition in the assay on Plasmodium falciparum [1], with Plasmodium falciparum [2] and in the assay on HepG2 were 92%, 0% and 33%, respectively.
The corresponding values for `O=C(Nc1ccccc1)c1ccc(-c2cc3ccncc3cc2OC2CCNCC2)s1` are 100%, 8% and 0%.
`CCOc1cc(C=Cc2nc(O)c3ccccc3n2)cc(Cl)c1O`: the Inhibition came out at 83% in the assay with Plasmodium falciparum [1], 90% in the assay on Plasmodium falciparum [2] and 25% in the assay on HepG2.
For `O=C(Nc1cccc(F)c1)NC1CCN(CCCCCNC(=O)C2CC2c2ccc(Cl)c(Cl)c2)CC1` (stereo not drawn), in that order: 100%, 12% and 41%.
For the compound `O=C(/C=C/c1ccc(Cl)c(Cl)c1)NCCCCCN1CCN(C(=O)Nc2cccc(F)c2)CC1`, the Inhibition with Plasmodium falciparum [1] stood at 91%; with Plasmodium falciparum [2] it was 1%; in the assay with HepG2 it was 12%.
The corresponding values for `N#Cc1ccc(OCCN(Cc2ccccc2C(F)(F)F)c2ccc(C#N)c(C(F)(F)F)c2)cc1` are 100%, 84% and 69%.
In the case of `COc1cccc(-c2cc(C(F)(F)F)n3ncc(C(=O)Nc4cc(Cl)ccc4O)c3n2)c1`, the Inhibition with Plasmodium falciparum [1] came to 99%; with Plasmodium falciparum [2], 99%; in the assay with HepG2, 0%.
As to `N=C(N)NN=CC(=O)Nc1ccc(Cl)cc1.O=S(=O)(O)O`, the Inhibition in the assay with Plasmodium falciparum [1] worked out at 100%; in the assay with Plasmodium falciparum [2], 2%; in the assay with HepG2 it was 5%.
For `NCC1CCCN1Cc1cccc(-c2cccc(-c3nc4cc(F)ccc4[nH]3)c2)c1.O=C(O)C(F)(F)F` (stereo not drawn), in that order: 100%, 65% and 10%.
Turning to `COc1ccc(-c2cnc(N)c(-c3ccc(C(N)=O)cc3)c2)cc1OC`, the results for the Inhibition in the assay with Plasmodium falciparum [1], in the assay with Plasmodium falciparum [2] and in the assay on HepG2 were 96%, 98% and 11%, respectively.
`O=C(Nc1cccc(F)c1)NC1CCN(c2ccnc3cc(Cl)ccc23)CC1.O=C(O)C(F)(F)F`: the Inhibition in the assay with Plasmodium falciparum [1] amounted to 96%; in the assay on Plasmodium falciparum [2], 37%; with HepG2 it was 11%.
With `CC(C)NCC(O)Cn1c2ccc(Br)cc2c2cc(Br)ccc21` (stereo not drawn), the figures for the Inhibition in the assay on Plasmodium falciparum [1], in the assay on Plasmodium falciparum [2] and with HepG2 were 99%, 100% and 100%, respectively.
As for `CCCCCC(NCCCC)c1ccc(OCCOc2ccc(C(CCCCC)NCCCC)cc2)cc1.Cl` (stereo not drawn), the Inhibition in the assay with Plasmodium falciparum [1] worked out at 88%; with Plasmodium falciparum [2] it was 96%; with HepG2, 99%.
For `O=C(NC1CCN(Cc2ccccc2)CC1)c1cccc(Nc2nc(-c3ccccc3)cs2)c1`, in that order: 84%, 3% and 70%.
Take `O=c1cnc2ccc(F)cc2n1CCN1CCC(NCc2cc(-c3ccccc3)cs2)CC1`: the Inhibition amounted to 91% in the assay on Plasmodium falciparum [1], 14% with Plasmodium falciparum [2] and 0% with HepG2.
The corresponding values for `O=C(Nc1ccc2c(c1)CCN2C1CCN(Cc2cc(F)cc(F)c2F)C1)c1ccco1` (stereo not drawn) are 96%, 95% and 0%.
The corresponding values for `O=C(CN(c1cccc(C(F)(F)F)c1)S(=O)(=O)c1ccc(Cl)cc1)NCCC(c1ccccc1)c1ccccc1` are 94%, 50% and 14%.
For `CN1CCN(C(=O)CN2CCC3(CCC2=O)NC(=O)c2ccccc2O3)CC1` (stereo not drawn), in that order: 99%, 98% and 0%.
Consider `Cc1nc(N)nc(N)c1OCCCCOc1ccccc1.Cl.O`, for which the Inhibition with Plasmodium falciparum [1] is 94%; in the assay on Plasmodium falciparum [2], 4%; in the assay on HepG2 it was 62%.
The corresponding values for `COc1ccc2c(c1)OC(C)(C)CC2=NOS(=O)(=O)c1ccc(C)cc1` are 97%, 12% and 10%.

Source of the values: ChEMBL document CHEMBL1157539, “Thousands of chemical starting points for antimalarial lead identification” (Nature, 2010).
